Among all 71,000 compounds or so, about 1,300 (1.8%) were called active. The entries come from a sample that favours actives as a whole. Unmarked numbers belong to inactive results. Calls follow the shape of the full dose curve.
Biological target: Beta-lactamase (Escherichia coli (strain K12)) (UniProt P00811)
Experiment: Promiscuous and Specific Inhibitors of AmpC Beta-Lactamase (assay without detergent); as to activity change, negative = inhibition: % of control where 0% means no effect
Details: AmpC nitrocefin hydrolysis, absorbance 480 nm, no detergent; series mostly up to 28.7 µM; activity change, negative = inhibition: at the top concentration
Experimental: NIH Molecular Libraries Screening Centers Network [MLSCN]
NIH Chemical Genomics Center [NCGC]
PI Name: Shoichet, Brian K.
This aggregation profiling approach exploits the sensitivity of aggregate formation to detergent. Inhibition of b-lactamase is measured in the presence and absence of 0.01% Triton X-100. See Pubchem assay "Promiscuous and Specific Inhibitors of AmpC Beta-Lactamase (assay with detergent)" for related screen. Compounds that inhibit only in the absence of detergent are considered likely promiscuous aggregators.
A screen of 1,030 compounds was performed in Brian Shoichet's lab in 96-well format. AmpC activity was measured by following the absorbance at 480 nm. Nitrocefin is a chromogenic substrate: while nitrocefin is yellow (lmax 390 nm), the product of its hydrolysis is red (lmax 486 nm, 17,000 M-1). AmpC beta lactamase was provided by Brian Shoichet and Brian Feng, UCSF.
NCGC Assay Protocol Summary:
20 mM phosphate buffer, pH 7.0
Triton X-100: No Detergent screen: 0.0001%, Detergent screen: 0.01%.
Buffer in columns 3 and 4 as negative control (no enzyme).
5.3 nM AmpC in columns 1, 2, 5-48. Titration of UCSF compound 9 control (from 10 mM, then 1:2) pin-transferred to column 2. Column 1 is neutral (100% activity).
Six uL of reagents were dispensed to 1536-well Greiner black clear bottom plates. Compounds and controls (23 nL) were transferred via Kalypsys PinTool. The plates were incubated for 15 min at room temperature, and then 2 uL of 800 uM solution of nitrocefin was added to start the reaction. The plates were immediately transferred to and read every 20 seconds for 4 min on ViewLux (Perkin-Elmer) High-throughput CCD imager using 480 nm absorbance protocol. During dispense, reagent bottles were kept submerged into 4 deg C water bath.
Keywords: NIH Roadmap, MLSCN, MLI, MLSMR, qHTS, NCGC, AmpC Beta-Lactamase, Aggregation.
Potency is read from the fitted curve at half-maximal effect.

Chain of Beta-lactamase (Escherichia coli (strain K12)) (P00811 whole entry, looked up): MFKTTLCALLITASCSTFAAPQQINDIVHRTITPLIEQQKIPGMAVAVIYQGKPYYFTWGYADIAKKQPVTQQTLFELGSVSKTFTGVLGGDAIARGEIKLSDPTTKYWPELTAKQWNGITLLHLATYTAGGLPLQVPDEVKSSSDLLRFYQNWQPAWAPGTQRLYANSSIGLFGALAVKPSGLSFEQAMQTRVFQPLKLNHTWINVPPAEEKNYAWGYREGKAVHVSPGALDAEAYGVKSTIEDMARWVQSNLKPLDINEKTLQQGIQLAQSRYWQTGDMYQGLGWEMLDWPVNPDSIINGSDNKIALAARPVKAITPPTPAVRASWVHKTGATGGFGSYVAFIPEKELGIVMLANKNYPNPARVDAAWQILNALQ

Structure (SMILES)	activity change, negative = inhibition	Potency
CN1CCN(CCCNC(=O)c2cc3c(=O)oc4ccccc4c3s2)CC1	13.6%	–
Oc1c(Cl)cc(Cl)c(Cl)c1Cc1c(O)c(Cl)cc(Cl)c1Cl	–	5.01 µM (active)
Cc1noc(C)c1S(=O)(=O)N(CC(=O)Nc1ccc2c(c1)OCCO2)c1ccc(C(C)C)cc1	-4.4%	–
O=C(NCc1cccnc1)c1ccc(CS(=O)(=O)c2ccc(Br)cc2)o1	–	3.16 µM (active)
COc1ccc(C2CC(c3ccccc3)Nc3ncnn32)cc1 (stereo not drawn)	–	3.98 µM [single pt active] (active)
CCOc1ccccc1NC(=O)C1CCC(CNc2c(N3CCOCC3)c(=O)c2=O)CC1 (stereo not drawn)	–	3.98 µM [single pt active] (active)
O=C(CCN1C(=O)C2C3C=CC(C3)C2C1=O)Nc1ccccc1F (stereo not drawn)	2.3%	–
COc1ccc(C(=O)N(Cc2ccc(N(C)C)cc2)C2CCS(=O)(=O)C2)cc1 (stereo not drawn)	37.7%	–
CC(C)c1nnc(NC(=O)C2CCCN2S(=O)(=O)c2ccc(Cl)cc2)s1 (stereo not drawn)	10.4%	–
CCOC(=O)CSc1nc2c(sc(=S)n2CCc2ccccc2)c(=O)n1Cc1ccco1	-13.5%	–
CCn1nnc(NC(=O)c2c(OC)cccc2OC)n1	1%	–
CNC(=O)Nc1cc(C(C)(C)C)no1	0.5%	–
Fc1cccc(/C=N\N=C/c2cccc(F)c2)c1	11.7%	–
Cn1c(C(=O)NCCCN2CCN(c3cccc(Cl)c3)CC2)cc2c(=O)n(C)c3ccccc3c21	–	3.98 µM [single pt active] (active)
CCc1nnc(NC(=O)CSc2nnc(COc3ccc(C#N)cc3)n2-c2ccccc2)s1	49%	–
CCOC(=O)N1CCN(C(=O)C2CC(c3ccc(F)cc3)=NO2)CC1 (stereo not drawn)	–	3.98 µM [single pt active] (active)
Cc1cccc2c1N(CC(=O)OC(C)C)C(=O)C2=O	1.8%	–
CC1(C)S[C@@H]2[C@@H](NC(=O)[C@@H](N)c3ccccc3)C(=O)N2[C@H]1C(=O)O	–	0.0501 µM (active)
Cc1ccc2nc(NC(=O)C3CCN(S(=O)(=O)c4ccc5c(c4)oc(=O)n5C)CC3)sc2c1	–	3.98 µM [single pt active] (active)
CCOC(=O)N1CCN(C(=O)c2cc3c(ccc4ccccc43)oc2=O)CC1	42.4%	–
CCOc1ccc(OCC)c(NC(=O)C2CCN(S(=O)(=O)c3c(C)noc3C)CC2)c1	70.7%	–

Structure (SMILES)	activity change, negative = inhibition	Potency
O=C(Nc1nncs1)c1ccccc1NS(=O)(=O)c1cccs1	-10.1%	–
O=C(C1=C(O)C(=O)N(c2ncccn2)C1c1cccs1)c1ccco1 (stereo not drawn)	-10.9%	–
COc1ccc(-c2nc(CS(=O)CC(=O)N3CCC4(CC3)OCCO4)c(C)o2)cc1 (stereo not drawn)	41.7%	–
CCOC(=O)CSC1=C(C#N)C(c2ccco2)C(C(=O)OCc2ccccc2)=C(C)N1 (stereo not drawn)	-9.8%	–
Cc1nc(-c2ccc(NC(=O)c3cccs3)cc2)cs1	-19.2%	–
Cc1nc(N2CCN(c3ncccn3)CC2)c2oc3ccccc3c2n1	56.3%	–
COc1cccc(-c2nn(C)c3sc(C(=O)N4CCN(c5ccccc5)CC4)cc23)c1	68.5%	–
COc1ccc(CC(=O)Nc2ccc(-c3nnc(-c4ccccc4)o3)cc2)cc1	8.9%	–
CC(C)NC(=O)N1CC[C@@]2(CCCN(C(=O)c3cccn3C)C2)C1	15.4%	–
O=C(CCC(=O)OCC(F)(F)C(F)F)NCc1ccccc1	7.3%	–
CC1=CC(=O)C2=C(C)C[C@H](O)[C@@H]3[C@@H](OC(=O)[C@H]3C)[C@H]12	1.9%	–
COC(=O)N1CCC2(CCCN(Cc3ccccc3OC)C2)CC1	0.4%	–
COc1ccc2oc(=O)c(C(=O)N3CCN(c4ccccc4F)CC3)cc2c1	43.1%	–
CCOC(=O)N1CCC(NC(=O)Cc2cn(C)c3ccccc23)CC1	44.2%	–
Cc1cc(C)c(C#N)c(SCc2ccc3c(c2)OCO3)n1	-11.5%	–
CCOC(=O)N1CCC(Nc2c(NCCCN3CCN(c4ccc(OC)cc4)CC3)c(=O)c2=O)CC1	45.6%	–
Cc1ccc(C2CC(c3cccc(C)c3)n3nc(N)nc3N2)cc1 (stereo not drawn)	–	3.98 µM [single pt active] (active)
COc1ccccc1NC(=O)C1=C(C)Nc2nnnn2C1c1cccc(Br)c1 (stereo not drawn)	12.1%	–
COc1ccc(CCNC(=O)C2CCCN(Cc3nc(-c4cccc(Cl)c4)oc3C)C2)cc1OC (stereo not drawn)	162%	–
N#CC1=C(N)Oc2cc(O)ccc2C1C1CCCCC1 (stereo not drawn)	-9.2%	–
Cc1ccc(NC(=O)CS(=O)CC(=O)N(c2ccccc2)C(C)C(=O)NC2CCCC2)cc1 (stereo not drawn)	76.9%	–

Structure (SMILES)	activity change, negative = inhibition	Potency
CCOC(=O)N1CCC(C(N)=O)CC1	-4.6%	–
COc1cccc(NC(=O)CN(C)S(=O)(=O)c2ccc(C)cc2)c1	4.9%	–
Cc1cc(N2C(=O)C(=O)/C(=C(/O)c3ccc(Cl)cc3)C2c2cccc(Br)c2)no1 (stereo not drawn)	-9%	–
O=C(CN1C(=O)COc2ccccc21)Nc1ccc(F)cc1	–	3.98 µM [single pt active] (active)
C=CCNC(=O)C1CC=CCC1C(=O)O (stereo not drawn)	-5.7%	–
CCN1CCN(Cc2c(O)ccc3c(=O)c(-c4ccc(OC)c(OC)c4)c(C(F)(F)F)oc23)CC1	51.9%	–
Cc1nc(C)c(C(=O)Nc2ccc(C)c(F)c2)o1	-4%	–
CC(C)(Cc1c[nH]c2ccc(Cl)cc12)NCCOc1ccccc1OCC1CC1	–	20 µM [single pt active] (active)
O=C1N=C(N2CCOCC2)CS1	-5.9%	–
COC(=O)C1=C(C)Nc2ncnn2C1c1ccco1 (stereo not drawn)	-4.6%	–
O=C(CN1C(=O)C2C3C=CC(C3)C2C1=O)NCCc1ccccc1Cl (stereo not drawn)	1.2%	–
O=C(COc1ccc2oc3c(c2c1)CCCC3)Nc1ccccn1	-0.5%	–
COc1ccc(CCN(C)CCN2C(=O)c3ccccc3C2=O)cc1OC	9.6%	–
CCOC(=O)N1CCC(Nc2c(NCCN3CCN(c4cccc(Cl)c4)CC3)c(=O)c2=O)CC1	–	3.98 µM [single pt active] (active)
O=C1CC2(CCCCC2)Oc2ccc(OCC(=O)N3CCOCC3)cc21	54.1%	–
CCOc1ccc(CN(Cc2ccco2)C(c2cccs2)c2nnnn2C(C)(C)C)cc1 (stereo not drawn)	25.1%	–
C=CCn1c(C)cc(C(=O)CN2C(=O)c3ccccc3C2=O)c1C	5.1%	–
Cc1ccc(NC(=O)C2CCCN(S(=O)(=O)c3c(C)noc3C)C2)c(C)c1 (stereo not drawn)	37.8%	–
CCOC(=O)N1CCC(NC(=O)CCc2cn(C)c3ccccc23)CC1	37.8%	–
COc1ccc(Cl)cc1NC(=O)c1oc(C)nc1C	22.7%	–
c1ccc2c(c1)OCC(CNc1ncnc3nc[nH]c13)O2 (stereo not drawn)	8.2%	–

Reference: PubChem BioAssay AID585 (National Center for Advancing Translational Sciences (NCATS), 2007)
